# From PubChem BioAssay AID1645860 (Buhrlage Lab, Dana-Farber Cancer Institute and Novartis …, 2021)
# Among all 47,000 compounds or so, about 2,500 (5.3%) were called active. The sample as a whole holds a higher share of actives than the screen did. A number with no mark means an inactive call. No stated cut-off is given here; in the data, active means inhibition above about 30%; inactive means the rest.
# Molecular target: Ubiquitin carboxyl-terminal hydrolase 30 (Homo sapiens) (UniProt Q70CQ3)
# Sequence (Q70CQ3 whole entry, looked up): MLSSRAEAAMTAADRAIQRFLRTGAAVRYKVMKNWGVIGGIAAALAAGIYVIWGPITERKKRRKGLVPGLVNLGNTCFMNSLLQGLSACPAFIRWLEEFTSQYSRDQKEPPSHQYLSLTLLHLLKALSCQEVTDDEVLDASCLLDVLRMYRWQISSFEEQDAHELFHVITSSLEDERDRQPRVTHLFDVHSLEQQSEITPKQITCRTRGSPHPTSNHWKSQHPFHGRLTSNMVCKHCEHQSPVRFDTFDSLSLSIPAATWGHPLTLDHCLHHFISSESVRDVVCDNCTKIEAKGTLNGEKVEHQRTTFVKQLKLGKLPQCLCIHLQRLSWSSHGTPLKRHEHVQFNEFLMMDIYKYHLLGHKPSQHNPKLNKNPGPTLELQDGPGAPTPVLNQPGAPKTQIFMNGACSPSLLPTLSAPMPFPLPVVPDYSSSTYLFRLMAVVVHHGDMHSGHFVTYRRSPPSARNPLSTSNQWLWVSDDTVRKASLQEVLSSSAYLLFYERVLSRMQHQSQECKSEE
# Test: inhibitors of human USP30 deubiquitinase (AID 1645860)
# Conditions: purified USP30, Ub-rhodamine cleavage fluorescence; at 25 µM; active compounds read high
row,SMILES,inhibition
1,c1ccc(Sc2nc(-c3ccccc3)nc3ccsc23)cc1,-19%
2,COc1ccc(CCNCc2c(C(=O)O)n(Cc3ccc(Cl)cc3)c3ccccc23)c(OC)c1OC,18.6%
3,CC(C)c1nc2oc3c(N4CCN(CCO)CC4)ncnc3c2c2c1CCC2,18.4%
4,Cc1nn(-c2ccccc2)c2c1c(C)c(CCC(=O)N1CCN(c3ccc(F)cc3)CC1)c(=O)n2C,-7.59%
5,COc1ccc(N2C(=O)N(Cc3ccccc3)S(=O)(=O)c3cccnc32)cc1,13.9%
6,O=C(CCc1nnc2n(CCc3ccccc3)c(=O)c3ccccc3n12)NCCN1CCCC1,13.2%
7,COc1ccc(N2CCN(Cc3cc(=O)oc4cc(O)ccc34)CC2)cc1,8.3%
8,C[C@]12C(=O)N(c3cccc(C(=O)NCCN4CCOCC4)c3)C(=O)N1CCc1c2[nH]c2ccccc12,12.9%
9,CCCCS(=O)(=O)N1C[C@H]2CC[C@@]3(N=C(C)N(CC4CC4)C3=O)[C@H]2C1,12.5%
10,COc1ccc2[nH]c3c(c2c1)CCN1C(=O)N([C@@H](C)C(=O)NCC(=O)O)C(=O)[C@]31C,-8.05%
11,CSCc1cc(N2CCOCC2)nc(-c2ccccn2)n1,23.5%
12,CC(C)C(=O)Nc1nc2ccc(CCC(=O)Nc3ccc(F)cc3)cc2s1,26.5%
13,CC(C)(C)n1nc(C2CC2)c(Br)c1NC(=O)c1ccccc1F,35.5% (active)
14,Cc1nc2ccccc2c(=O)n1CC(=O)N1CCCc2ccccc21,17.4%
15,CCc1ccc(NC(=O)N2CCC3(CC2)COc2ccccc2S(=O)(=O)N(C)C3)cc1,-0.131%
16,COc1cc(NS(=O)(=O)c2ccc3c(c2)N(C)CCO3)cc(OC)c1,0.0144%
17,O=C(NCc1ccncc1)C1CC(=O)N(c2cccc(C(F)(F)F)c2)C1 (configuration not stated),0.292%
18,CC(=O)Nc1cccc(NC(=O)CSc2cn(CC(=O)N3CCC(C)CC3)c3ccccc23)c1,-1.08%
19,COCCN1CC(C(=N)N)C(=O)NC1=O (configuration not stated),-45.1%
20,CNC(=O)c1sc2nccnc2c1C1CCN(C(=O)c2cccc(F)c2)CC1,13.3%
21,O=C(O)C1(Cc2nc3ccccc3s2)CCCCC1,11.5%
22,Clc1ccc(C[n+]2cc(-c3ccc(Cl)cc3)n3c2CCC3)cc1,34.1% (active)
23,CCc1nc(SCC(=O)Nc2cccc3ccccc23)c2oc3ccccc3c2n1,47.2% (active)

row,SMILES,inhibition
1,CCOc1ccccc1N1CCN(C(=O)c2snc(-c3ccncc3)c2N)CC1,1.69%
2,O=C(Oc1cccc([N+](=O)[O-])c1)C(c1ccccc1)c1ccccc1,25%
3,Cc1ccc(CNC(=O)CC(c2ccccc2)c2ccccc2)cc1,34.5% (active)
4,CC(C)c1ccc(NC(=O)C[n+]2cc(-c3ccc(F)cc3)n3c2CCC3)cc1,41.8% (active)
5,Cc1ccc(CCNCc2c(C(=O)O)n(C)c3ccccc23)cc1,-4.51%
6,CCCC(=O)Nc1nc2ccc(CCC(=O)NCc3ccc(F)cc3)cc2s1,-10.2%
7,Cc1nc(C)n(CC2CCCCN2Cc2ncc(C(C)(C)C)o2)n1 (configuration not stated),-97.5%
8,O=C(Nc1ccccc1F)Nc1nnc2cccc(Cl)n12,-21.8%
9,CCOc1ncccc1C(=O)OCC(=O)c1ccc2c(c1)-c1ccccc1C2,-153%
10,O=S(=O)(c1ccc(Cl)c(-c2nnc(-c3ccccc3)o2)c1)N1CCOCC1,8.47%
11,O=c1c2[nH]c3ccc(Cl)cc3c2ncn1Cc1cccnc1,-14.2%
12,COc1ccc(NC(=O)c2sc(N3CCOCC3)nc2-c2ccccc2)c(OC)c1,48.1% (active)
13,O=c1ccc(-c2nc(-c3cnccn3)no2)cn1Cc1ccccc1C(F)(F)F,41.2% (active)
14,O=C(Nc1ccc2sc(NC(=O)C3CCCCC3)nc2c1)NC1CCCC1,0.0388%
15,Cc1nnn(C23CC4CC(CC(C(=O)NC5CCCC5)(C4)C2)C3)n1,21.2%
16,CCN1C(=O)CCc2cc(NC(=O)Cc3ccc(OC)c(Cl)c3)ccc21,-7.67%
17,Cc1c(-c2nn3c(-c4ccco4)nnc3s2)cccc1[N+](=O)[O-],-45.6%
18,CC(C)(C)c1ccc(-c2nnc3n2-c2ccccc2SC3)cc1,56.7% (active)
19,Cc1ccc(CNC(=O)c2ccc(-c3cncnc3)nc2)cc1C,-42.8%
20,Cn1c(=O)c2c(ncn2CC(=O)OCc2cccc([N+](=O)[O-])c2)n(C)c1=O,13.8%
21,Cc1nc(-c2cccc(NC(=O)C3CCN(c4ccccc4)C3=O)c2)no1 (configuration not stated),42.5% (active)
22,Cc1c(Cl)cccc1NC(=O)C[n+]1cc(-c2ccc(Cl)cc2)n2c1CCC2,27.5%
23,Cc1ccccc1CC(=O)Nc1ccc(-n2ccnc2C)nc1,-47.4%

row,SMILES,inhibition
1,CC(C)Cc1nc2sc3c(N(CCO)Cc4ccccc4)ncnc3c2c2c1COC(C)(C)C2,34.9% (active)
2,O=C(Cc1ccccc1)N1CCc2[nH]nc(-c3ccc(F)cc3)c2C1,-4.25%
3,Cc1ccc(Cn2cc(-c3noc(-c4ccc[nH]4)n3)nn2)cc1,65% (active)
4,CCN1C(=O)c2c(C(=O)NC3CC3)ncn2CC1(C)C(=O)NC1CCCC1 (configuration not stated),9.61%
5,COc1cn(CC(=O)Nc2cccc(C)c2)c(CSc2ccc(C)cc2)cc1=O,-0.0406%
6,Cc1cc2n(n1)CCCN2C(=O)CCC(=O)Nc1ccc(F)cc1F,-24.2%
7,CN(CCc1ccccn1)CC(=O)N1CCc2ccccc21,-0.887%
8,CC1CCN(S(=O)(=O)N2CCCC(C(=O)Nc3cc(F)ccc3F)C2)CC1 (configuration not stated),18.2%
9,O=C(Nc1ccc(C(F)(F)F)cc1)N1CCc2[nH]cnc2C1c1ccncc1 (configuration not stated),13%
10,CCN1CCN(C(=O)c2cnn(-c3cc(-c4nc(C5CC5)no4)ccn3)c2C)CC1,1.81%
11,O=C(Cc1ccc(F)cc1)Nc1ccccc1Cc1ccccc1,27.2%
12,CC(CCc1ccccc1)NC(=O)c1cc2cc(Oc3ccccc3)ccc2[nH]1 (configuration not stated),8.29%
13,CCN(CC)S(=O)(=O)c1ccc(C(=O)Nc2sc(C)c(C)c2C(N)=O)cc1,36.2% (active)
14,CC(C)c1ccc(C(=O)N2CCN(c3cnn4cnnc4c3)CC2)cc1,-7.33%
15,Cc1cc(C)n(-c2ccc(C(=O)Nc3ccccc3C(C)C)nn2)n1,34.9% (active)
16,Cc1cccc(-c2cnc(C(O)c3ccc4c(c3)OCO4)[nH]2)c1 (configuration not stated),-30.9%
17,N#Cc1ccccc1Cn1c(=O)n(CCCC(=O)NCc2ccc(F)cc2)c(=O)c2ccccc21,20.9%
18,CCOc1ncccc1C(=O)NNC(=O)c1cn(-c2ccccc2)nc1-c1ccccc1,-0.192%
19,COc1ccc(CCNC(=O)[C@@H](NC(=O)[C@@H]2Cc3c([nH]c4ccccc34)C3c4ccccc4C(=O)N32)C(C)C)cc1 (some centres not stated),-104%
20,Fc1ccccc1CNc1nnc(-c2nnc(C3CC3)o2)c2ccccc12,23.3%
21,COc1ccc(CNC(=O)c2ccccc2-c2ncc(-c3ccccc3)o2)cc1,-5.92%
22,Cc1cc(=O)n(CC(=O)NCc2ccccc2)c(N2CCCC2)n1,0.241%
23,Cc1cccc(NC(=O)c2cccn2Cc2noc(C3CC3)n2)n1,-19.2%

row,SMILES,inhibition
1,O=C(COC(=O)c1ccc(F)c(S(=O)(=O)N2CCOCC2)c1)NCc1ccc2c(c1)OCO2,-3.24%
2,Fc1cccc(Nc2nc(-c3ccncc3)nc3c2CCC3)c1,23.2%
3,Cc1ccc(Nc2nc(O)c(CC(=O)Nc3ccc(C(C)C)cc3)s2)cc1C,0.202%
4,COc1ccc(-c2nc(-c3nnn(Cc4cccc(F)c4)c3C)no2)cc1,8.22%
5,CSc1nccc(-c2ccc(F)cc2)c1C#N,30.3% (active)
6,Cc1cc(=O)c2c(O)cccc2o1,-221%
7,CCOc1ccc(Nc2nc(O)c(CC(=O)Nc3cccc(C)c3)s2)cc1,33.8% (active)
8,COc1cccc(NC(=O)N2CC[C@H]3N(C)CC[C@@]3(C(=O)N3CCCC3)CC2)c1,-23.3%
9,O=C(N[C@@H]1C[C@@H](Oc2cccc(F)c2)[C@H](O)[C@H]1N1CCCC1)C1CCOCC1,-0.94%
10,COc1ccc(Cc2noc(C3(c4ccc(Cl)cc4)CCOCC3)n2)cc1,-0.175%
11,Cc1cccc(NC(=O)Cn2c(=O)n(Cc3nc(C)no3)c(=O)c3ccccc32)c1,14.7%
12,COc1ccc(OCC(=O)Nc2noc(-c3ccccc3)n2)cc1,24.4%
13,O=C(NCC1CC1)c1nc(-c2ccc3[nH]ccc3c2)no1,0.789%
14,C=C1CC[C@@H]2[C@@]3(C)CCC(=O)C(C)(C)[C@@H]3CC[C@@]2(C)[C@]12Cc1c(c(C)c(C)oc1=O)O2,30.3% (active)
15,c1ccc(-c2nccc(-c3ccc(-n4cncn4)cc3)n2)nc1,23.2%
16,CCc1nnc(NC(=O)C2CCN(C(=O)c3ccc(F)cc3)CC2)s1,-0.015%
17,COCCNc1nn2c(-c3ccc4ccccc4c3)cnc2s1,30.2% (active)
18,Cc1cccc(S(=O)(=O)NCCc2cn(C)c3ncccc23)c1,-9.95%
19,CCc1ccc(-n2c(=O)c3ccccc3n(CC(=O)NCCC3=CCCCC3)c2=O)cc1,41% (active)
20,CC(=O)Nc1ccc(S(=O)(=O)N2CCC(CC(=O)NC(C)c3ccccc3)CC2)cc1 (configuration not stated),31.5% (active)
21,COc1ccc(CCNC(=O)CCCn2c(=O)c3ccccc3n(CC(=O)OCc3ccccc3)c2=O)cc1OC,64.1% (active)
22,CCOc1ccc(Nc2cc(C(=O)NCCN3CCCC3)c3ccccc3n2)cc1,29.9%
23,CCCCCCSc1ncnc2c1sc1nc(-c3ccccc3)c3c(c12)CC(C)(C)OC3,-3.25%
